Assay results reported in PubChem BioAssay AID588850 (Sanford-Burnham Center for Chemical Genomics, 2011).
About 3,100 (0.86%) of roughly 360,000 compounds were called active. For the sample, actives were picked, then their nearest neighbours and some compounds at random. Values without a mark were called inactive.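 Rule for the calls: active = at least 50% inhibition at 5 µM, scaled per plate between neutral and stimulator controls; inactive = the rest.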

Test: NF-kB reporter blockers in CF airway cells – cell-based, GFP fluorescence, uHTS, primary screen (AID 588850);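 note: PAF is a Pseudomonas aeruginosa culture filtrate used as stimulus; plate controls were PAF-stimulated DMSO wells for no effect and unstimulated DMSO wells for full effect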
Conditions: KKLEB NF-kB-GFP reporter, PAF-induced, GFP fluorescence overnight; at 5 µM; stronger effect = higher value

Row | SMILES | inhibition
1 | O=C(Nn1c(-c2ccc(Cl)cc2)nc2ccccc2c1=O)c1cccnc1Cl | 0.4%
2 | Cc1onc(NC(=O)c2ccc([N+](=O)[O-])o2)c1Br | 27.3%
3 | CC1(C(=O)O)CCCN(C(=O)/C=C/c2ccccc2)C1 (centres undefined) | -1.6%
4 | COc1ccc(C(CC(=O)c2ccccc2)S(=O)(=O)c2ccccc2)cc1 (centres undefined) | -3.5%
5 | O=C(Nc1nnc(-c2ccc(F)cc2)s1)c1c(F)cccc1Cl | 11%
6 | CC(C)NS(=O)(=O)c1ccc(CCC(=O)N2CCOCC2)cc1 | 5%
7 | Cc1nnc(NC(=O)CCC(=O)N2CCC(C)CC2)s1 | 8.8%
8 | COc1cc(C(O)c2nc(-c3cccc(C(=O)O)c3)cs2)ccc1F (centres undefined) | 12.4%
9 | O=C(c1c(F)cccc1F)N1CCN(c2ncc(Br)cn2)CC1 | -1.3%
10 | CC(C)C[C@H]1CNC(=S)N1C[C@H]1CCCN1C[C@H](Cc1ccc(O)cc1)N1C[C@H](Cc2ccc(O)cc2)N(CC2CCCCC2)C1=S | 65.6% (active)
11 | CN(C)S(=O)(=O)c1ccc(N2CCCC2)c(C(=O)Nc2ccc(Br)cc2F)c1 | 21.3%
12 | CC(C)OC(=O)c1ccc(NCc2cc(O)ccc2O)cc1Cl | 86.3% (active)
13 | COc1cc(/C=C/C(=O)O)cc(S(=O)(=O)Nc2ccccc2C(=O)NCCc2ccccc2)c1OC | -10.9%
14 | Cc1noc(C)c1S(=O)(=O)Nc1cc(C(F)(F)F)ccc1N1CCOCC1 | 2.4%
15 | CN1CCCN(C(=O)C2CCCCC2)CC1 | -5.1%
16 | CCOC(=O)CN1C(=O)C(O)(CC(=O)c2ccccn2)c2ccccc21 (centres undefined) | 13%
17 | CCOC(=O)c1nnn2c3ccccc3c(=O)n(C)c12 | -25.2%
18 | O=C(/C=C/c1ccc(Cl)c([N+](=O)[O-])c1)c1ccc(O)cc1 | 66.4% (active)
19 | CCCn1nc(C(=O)NNC(=O)CSCC(=O)Nc2cc(C)on2)c2ccccc2c1=O | 16.2%
20 | Cc1nnc(SCCCCSc2nnc(C)c(=O)[nH]2)[nH]c1=O | 6.2%
21 | S=c1[nH]nc(-c2ccco2)n1/N=C/c1ccc(Br)s1 | 5.5%

Row | SMILES | inhibition
22 | COCOCCn1cc(CN2CCS(=O)(=O)N(Cc3ccc(-c4ccccc4)cc3)C(CC(C)C)C2=O)nn1 (centres undefined) | 23.5%
23 | CC(=O)c1c(OCC(=O)N(C)C2CCCCC2)ccc2c(C)cc(=O)oc12 | -24.1%
24 | O=C(NCc1ccc(F)cc1)c1cc(C2CCCCN2C(=O)c2ccccn2)on1 (centres undefined) | 4.9%
25 | O=C(CCS(=O)(=O)c1ccccc1)Nc1nc2c(s1)CCCC2 | -2.5%
26 | CC1C(=O)N(Cc2cn(Cc3ccco3)nn2)CCS(=O)(=O)N1Cc1ccc(-c2cccc(CO)c2)cc1 (centres undefined) | 3.2%
27 | CCc1ccc(N(CC)c2ncnc3nc[nH]c23)cc1 | 58.2% (active)
28 | O=C(CCc1ccc(O)cc1)NN=Cc1cc(Br)ccc1O | -5%
29 | O=S(=O)(Nc1ccc(OC(F)(F)F)cc1)c1cccc2nonc12 | -3.9%
30 | CCc1nc2c(OCCc3cccc(OC)c3)cccn2c1N(C)C(=O)c1ccc(C)cc1 | 5.8%
31 | ONC(=Nc1ccc(Cl)cc1)c1ccccc1Cl | 9.7%
32 | CCOC(=O)C1=CC[C@@H](c2ccncc2)N(S(=O)(=O)c2ccc(C)cc2)C1 | 2.5%
33 | COc1ccc(CNc2nccs2)cc1 | -5.6%
34 | COc1ccc(CN2CC[C@H]3C=CC[C@@H](C(=O)N4CCOCC4)[C@H]3C2=O)cc1OC | -24.1%
35 | Cc1cccc(NC(=O)c2nc(S(=O)(=O)Cc3ccccc3)ncc2Cl)c1 | 89.1% (active)
36 | CCOC(=O)C1=C(CC)Nc2ccccc2N=C1N | -14.1%
37 | CSc1nnc(NC(=O)c2nc(S(=O)(=O)Cc3ccc(C)cc3)ncc2Cl)s1 | 104% (active)
38 | Cc1nc(N2CCN(c3ccccn3)CC2)c2c(C)c(C(=O)Nc3ccc(F)c(Cl)c3)sc2n1 | 36.8%
39 | CCOC(=O)c1c(NC(=O)CSc2nccc(=O)[nH]2)sc(C)c1C | -8.3%
40 | COC(=O)C1=C(C)N(C)C(=O)NC1c1ccc([N+](=O)[O-])o1 (centres undefined) | 1.5%
41 | Oc1cccc2cc(-c3ccncc3)cnc12 | 13.6%
42 | N#CCCC(C#N)(c1cccnc1)N1CCOCC1 (centres undefined) | -15.6%

Row | SMILES | inhibition
43 | COc1ccc(NC(=O)c2sc3nc(C)nc(N4CCN(c5ccccn5)CC4)c3c2C)c(OC)c1 | 53.3% (active)
44 | CCOC(=O)C1(C)CCCN(C(=O)c2ccc(N(C)C)cc2)C1 (centres undefined) | -1.1%
45 | COC(=O)c1ccc(C(=O)Nc2cc(Cl)ccc2Cl)cc1NC(=O)c1ccccc1C | 54% (active)
46 | Cc1ccc(C(=O)OCC(=O)NCc2cc(C)c(O)c(C)c2)cc1S(=O)(=O)N1CCCCC1 | -0.3%
47 | CCOC(=O)N1CCN(C(=O)c2nn(-c3ccc(C)cc3)c(=O)c3c2c2ccccc2n3C)CC1 | -7.7%
48 | CCCCC(CC)CNCc1cccn1CCN1CCOCC1 (centres undefined) | -18.7%
49 | CCOC(=O)c1c(C)[nH]c(C)c1C(=O)CSc1nc(N)cc(N)n1 | -5.9%
50 | COc1ccc(CNC(=O)/C(C#N)=C/c2cccc(OC)c2OC)cc1 | 59.3% (active)
51 | CC(=O)c1cccc(NC(=S)N2CCN(S(C)(=O)=O)CC2)c1 | -11.2%
52 | C=C(C)CNC(=O)c1ccc(OC2CCN(C(=O)COC)CC2)cc1 | 13.1%
53 | COc1cc(C2c3cc4c(cc3C(O)C3COC(=O)C23)OCO4)cc(OC)c1OC (centres undefined) | 50.8% (active)
54 | Cc1ccc(NC(=O)CSc2nnc(CNC(=O)c3ccccc3F)o2)cc1 | -6.4%
55 | CC(C(=O)O)n1cnc2sc3c(c2c1=O)CCCC3 (centres undefined) | 12.1%
56 | CCOC(=O)c1c(C)oc2cc(Br)c(OCC(N)=O)cc12 | -3.8%
57 | CC(=O)Nc1ccc(S(=O)(=O)NCC2CCC(C(=O)NCCc3ccccc3)CC2)cc1 (centres undefined) | 8.9%
58 | O=C(CCN1C(=O)[C@@H]2Cc3ccccc3CN2C1=O)NCCc1ccccc1 | 16%
59 | COc1ccc(CCNC(=O)CN(c2ccccc2)S(C)(=O)=O)cc1OC | -0.3%
60 | COc1cc(C(=O)OC(C)C(=O)NCC2CCCCC2)cc(NC(=O)c2ccco2)c1OC (centres undefined) | -5.7%
61 | CC(=O)Nc1c2c(nn1-c1cccc(C)c1)CSC2 | 3.9%
62 | Cc1oc2c(c1C(=O)N1CCOCC1)C(=O)c1ccccc1C2=O | 72.2% (active)
63 | COC(=O)c1c(C)[nH]c(C(=O)/C=C/c2ccc(Cl)cc2)c1C | 3.1%

Row | SMILES | inhibition
64 | O=C(c1cccnc1)N(c1cc2sc(=O)oc2c2ccccc12)S(=O)(=O)c1ccccc1 | 67% (active)
65 | CCC(C(=O)NCc1cccnc1)n1nc(C)c2sc3ccccc3c2c1=O (centres undefined) | 9.9%
66 | O=C1CCC(C(=O)N2CCN(c3ccccc3Cl)CC2)CN1CC1CCCCC1 (centres undefined) | 25%
67 | COCCCN(C(=O)Cn1ncc2c(=O)oc3ccc(C)cc3c21)C(C)c1ccncc1 (centres undefined) | 1.3%
68 | COc1ccc2[nH]c(=O)c(CN(Cc3cccnc3)S(=O)(=O)c3ccccc3F)cc2c1 | 82.1% (active)
69 | CC(C(=O)N1CCOCC1)N1c2cccc3cccc(c23)S1(=O)=O (centres undefined) | 4.3%
70 | O=C(C1CCCO1)N1CCN(C(=S)NC2CC2)CC1 (centres undefined) | 3.7%
71 | COc1ccc(NC(=O)c2sc(N3CCOCC3)nc2-c2ccccc2)c(OC)c1 | 9.3%
72 | COc1ccc(Br)cc1CN1CCN(C(=O)c2cccc(OC)c2OC)CC1 | 18.7%
73 | O=C(c1ccc(Cl)c([N+](=O)[O-])c1)N1CCN(c2ccccc2)CC1 | -1.9%
74 | O=C(c1cc(COc2c(F)cccc2F)on1)N1CCSCC1 | 19%
75 | O=c1[nH]c2ccccc2n1C1CCN(CCOc2ccccc2)CC1 | -0.9%
76 | O=C(NNc1ccccc1Cl)C(O)(c1cccc(C(F)(F)F)c1)c1cccc(C(F)(F)F)c1 | 55.6% (active)
77 | COc1cccc(N(C(=O)c2snc(C(N)=O)c2N)C(C(=O)NCC2CCCO2)c2c[nH]c3ccccc23)c1 (centres undefined) | -0.6%
78 | CC[C@]1(O)CC2CN(CCc3c([nH]c4ccccc34)[C@@](C(=O)OC)(c3cc4c(cc3OC)N(C=O)[C@H]3[C@@](O)(C(=O)OC)[C@H](OC(C)=O)[C@]5(CC)C=CCN6CC[C@]43[C@@H]65)C2)C1 (some centres undefined) | 53.6% (active)
79 | CCN1CCC2(CCN(Cc3cn[nH]c3-c3ccc(OC)c(F)c3)C2)C1 (centres undefined) | 11%
80 | COc1ccc(N2CCN(C(=O)COc3ccc4c(C)cc(=O)oc4c3)CC2)cc1 | -21.4%
81 | Cc1ccc(S(=O)(=O)N2C3C=CC(C3)C2C(=O)O)cc1 (centres undefined) | 1.4%
82 | Cc1ccnc(NS(=O)(=O)c2ccc(NC(=O)c3ccc(S(=O)(=O)N(C)C)cc3)cc2)n1 | 2.1%
83 | O=S(=O)(c1cccc(C(F)(F)F)c1)N1c2ccccc2-n2cccc2C1c1cccnc1 (centres undefined) | 13.5%
84 | Cc1cc2nc(-c3ccc(Cl)cc3)c(Cc3cccc(F)c3)n2c(C)c1Br | 17.5%
